The list shows a part of the results. Inconclusive results are not listed. Activity calls are given as the source filed them. Calls come from the whole dose curve; as a rule, active = well fitted inhibition curve with a large enough effect; inconclusive = small, poorly fitted or top-dose-only effect; inactive = flat fitted curve, though single readings scatter.
assay: Cell cycle validation with wells to cells screening paradigm; details: HeLa cell cycle G2/M arrest, Hoechst DNA content imaging
Source text: Understanding cell cycle regulation is a critical component in combating various diseases such as cancer. Proper execution of cell cycle activity is essential for processes such as cell growth, DNA replication, and mitosis and surveillance mechanisms function as cell cycle checkpoints at the G1, S, and G2/M phases. Thus, profiling agents which disrupt cancer cell division represents a large effort in oncology-based studies. Compound-induced cell cycle perturbations can be analyzed through changes in specific cell cycle phase markers, such as DNA content, using high content screening. […] Furthermore, recent imaging based studies have performed cell cycle analysis following compound treatment where phenotypic fingerprints for phases of the cell cycle were determined or concentration-response based testing of selected compounds and drugs was used to measure a phenotypic profile in a dose-dependent manner. […]
Reagents: 70% EtOH, Hoechst Stain, PBS Controls: 7.6 uM (final starting concentration) Vinblastine and 38.3 uM (final starting concentration) nocodazole were dispensed into columns 1 and 2, respectively, and titrated 1:2 in DMSO (16-point in duplicate). […] Plates were read on the Acumen eX3 system and concentration response curves were generated after the readings. […]

Structure (SMILES) | Potency
O=c1cc(-c2ccccc2)[nH]c2nc(Cl)ccc12 | 2000 nM (active)

— PubChem BioAssay AID2441 (National Center for Advancing Translational Sciences (NCATS), 2010)
